SMN2 splice enh – increases expression of the SMN2 splice variant; HEK293 SMN2-luciferase splicing reporter, luminescence, 30-36 h; Potency, µM (series often up to 46.1 µM), for inactives: at the top dose activity change, positive = activation, most hits filed as activators; 210,000 tested, 2.8% active; also: % of control where 0% means no effect; nearly all actives have a fitted effect of over 55% in size
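qHTS luciferase splicing reporter: luminescence rises when SMN2 exon 7 is included in transfected HEK293 cells. Compound exposure lasted 30-36 h at 37C, with 4.5 mM final sodium butyrate as control, followed by a ONE-Glo read.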
ELG1 genotoxic – inducers of genotoxicity in HEK293T ELG1-luciferase cells; AID 504466; Potency, µM (titrated, usually from 46 µM), for inactives: top-dose activity change, positive = activation, usual class: activators; 330,000 tested, 1.3% active; HEK293T ELG1-luciferase reporter, luminescence, 16 h; also: % of control where 0% means no effect; nearly all actives have a fitted effect of over 60% in size
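Genotoxicity was scored as increased ELG1-luciferase reporter signal, measured by ONE-Glo luminescence (30 min, room temperature). Compound or vehicle exposure of the HEK293T reporter cells lasted 16 hr at 37°C.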
Rab9 promoter act – activators of Rab9 promoter; Huh7 Rab9 promoter-luciferase reporter, luminescence, 24 h; Potency, µM (highest dose often 9.22 µM), without a hit: at the highest dose activation, negative = inhibition, most hits filed as activators; 320,000 tested, 2.8% active; AID 485297; also: % of control where 0% means no effect; nearly all actives have a fitted effect of over 60% in size
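Luminescence from Amplite-detected luciferase (10 minutes, ambient) reports Rab9 promoter activation. Before that, stable Rab9-luciferase Huh7 cells (1500/well, reduced-serum OP-MEM I plus 10% FBS) were exposed to compound for 24 hours at 37C.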
FLuc counter – firefly luciferase modulation, counter-screen for miR-21 project; purified FLuc, Km substrates, luminescence inhibition; Potency, µM (series often up to 57.5 µM), without a hit: top-dose activity change, negative = inhibition, actives largely listed as inhibitors; 360,000 tested, 6.9% active; AID 588342;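 also: plate controls were vehicle for no effect and reference inhibitor for full effect; nearly all actives have a fitted effect of over 55% in size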
Target sequence (P08659 whole entry, looked up): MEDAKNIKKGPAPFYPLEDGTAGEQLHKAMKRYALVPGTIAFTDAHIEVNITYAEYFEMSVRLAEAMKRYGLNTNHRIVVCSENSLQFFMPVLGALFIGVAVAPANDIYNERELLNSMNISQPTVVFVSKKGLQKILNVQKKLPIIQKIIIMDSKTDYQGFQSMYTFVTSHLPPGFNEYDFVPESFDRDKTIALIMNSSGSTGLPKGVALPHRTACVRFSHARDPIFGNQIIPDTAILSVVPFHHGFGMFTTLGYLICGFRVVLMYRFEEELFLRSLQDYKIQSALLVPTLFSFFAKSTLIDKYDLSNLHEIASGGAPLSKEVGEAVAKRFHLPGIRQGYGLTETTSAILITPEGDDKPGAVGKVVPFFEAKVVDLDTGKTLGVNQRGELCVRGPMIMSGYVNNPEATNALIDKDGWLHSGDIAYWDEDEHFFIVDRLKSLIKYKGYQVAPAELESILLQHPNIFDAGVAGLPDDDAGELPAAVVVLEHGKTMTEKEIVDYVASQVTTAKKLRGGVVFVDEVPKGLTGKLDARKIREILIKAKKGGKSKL
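Purified P. pyralis luciferase (10nM final) with 10uM D-luciferin and 10uM ATP (Km levels) in 50mM Tris acetate pH 7.5, 10mM Mg acetate, 0.01% Tween-20, 0.05% BSA; qHTS 6-point titration, ~60 µM downward; luminescence read.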
KinaseGlo FLuc – blocks Kinase-Glo luciferase, a counter-screen artifact; Q27757; Kinase-Glo luciferase, ATP luminescence, 8 min; Potency, µM (series often up to 38.3 µM), inactives show at the highest dose activity change, negative = inhibition, usual class: inhibitors; 200,000 tested, 0.28% active; also: % is scaled to controls: 0 for no effect and ±100 for the full control effect; nearly all actives have a fitted effect of over 60% in size
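Compounds were added to a substrate mix at pH 7.2 (50 mM imidazole, 10 uM ATP, within the enzyme's linear range), followed by Kinase-Glo detection reagent; luminescence was measured after 8 minutes at ambient temperature.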
NPC1 prom act – NPC1 promoter activation; Huh7 NPC1 promoter luciferase reporter, 24 h; Potency, µM (top dose mostly 9.22 µM), for the others: at the highest dose activation, usual class: activators; 320,000 tested, 2.4% active; also: % of control where 0% means no effect; nearly all actives have a fitted effect of over 60% in size
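Cells: Huh7 expressing luciferase under the NPC1 promoter, 1500/well. Seeded 2 h, compound added, incubated 24 h at 37 °C. Luciferase reagent, 10 min ambient, then luminescence.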
Numbers without * were called inactive; [ ] = another dose, or the depositor's remark. Rows were chosen to be rich in hits. Some 7.5% of all compounds tested hit in one or more screens of this group. Calls follow the shape of the dose curve; as a rule, active = well fitted curve in the direction sought with a large enough effect; inconclusive = small, poorly fitted or top-dose-only effect, or another doubt; inactive = no such curve, though single readings can be large; an effect the other way counts as inactive or inconclusive. Potency is read from the fitted curve at half-maximal effect.

Screening COc1ccc(N2CCN(C(=O)C(C)n3c(=O)cc(C(F)(F)F)c4c(C)nn(C)c43)CC2)cc1 (stereo not drawn) returned FLuc counter -0.8%.
Screening Cc1ccc(C(=O)Nc2nc3c(s2)CCCC3)o1 returned SMN2 splice enh 14.1µM*, ELG1 genotoxic 1.16µM*, Rab9 promoter act 1µM*, FLuc counter 1.69µM*, KinaseGlo FLuc inconclusive and NPC1 prom act 3.16µM*.
For Cn1c(=O)nc2n(Cc3ccccc3)c3cccc(Cl)c3cc-2c1=O the results were SMN2 splice enh -6.4%, ELG1 genotoxic -0.5%, Rab9 promoter act -0.3%, FLuc counter 0.5%, KinaseGlo FLuc -0.5% and NPC1 prom act 1.0%.
Cc1ccc(-c2cc(-c3nnc(SCC(=O)NCC(C)C)n3N)c3ccccc3n2)cc1 was read as SMN2 splice enh 4.1%, ELG1 genotoxic 0.7%, Rab9 promoter act 4.2%, FLuc counter 16.9µM*, KinaseGlo FLuc -6.0% and NPC1 prom act 22.6%.
For O=C(COC(=O)C1CCC1)Nc1ccc(OC(F)F)cc1 the results were SMN2 splice enh 16.9%, ELG1 genotoxic -2.0%, Rab9 promoter act 0.3%, FLuc counter inconclusive, KinaseGlo FLuc -5.3% and NPC1 prom act -2.2%.
For CC/S(C)=N/S(=O)(=O)c1ccc(C)cc1 (stereo not drawn) the results were SMN2 splice enh 5.9%, ELG1 genotoxic -1.8%, Rab9 promoter act 2.2%, FLuc counter -2.0%, KinaseGlo FLuc 1.0% and NPC1 prom act 0.2%.
Screening CN(C)Cc1ccccc1Sc1ccc(Br)cc1 returned SMN2 splice enh -7.4%, ELG1 genotoxic -0.6%, Rab9 promoter act 1.0%, FLuc counter -4.4%, KinaseGlo FLuc -3.9% and NPC1 prom act -1.8%.
`c1ccc2c(c1)CCCN2c1nc2ccccc2n2cnnc12` gave SMN2 splice enh 3.1%, ELG1 genotoxic 9.6%, Rab9 promoter act 6.8%, FLuc counter 15.1µM*, KinaseGlo FLuc 15.2% and NPC1 prom act 0.8%.
For COc1ccc(C(=O)c2sc(Nc3ccccc3)nc2N)cc1 the results were ELG1 genotoxic 1.8%, Rab9 promoter act 18.9%, FLuc counter -17.7% and NPC1 prom act 7.7%.
For N/C(=N\OC(=O)C(c1ccccc1)c1ccccc1)c1ccccn1 the results were SMN2 splice enh -4.3%, ELG1 genotoxic 6.0%, Rab9 promoter act -2.1%, FLuc counter 5.3%, KinaseGlo FLuc 5.4% and NPC1 prom act -2.0%.
`Cc1ccc(NC(=O)c2cncc(Br)c2)nc1` gave ELG1 genotoxic inconclusive, Rab9 promoter act inconclusive, FLuc counter inconclusive and NPC1 prom act 3.16µM*.
`Cc1cn(C)c(CC(=O)Nc2ccc(F)cc2Cl)c1C(=O)O` gave FLuc counter -17.0%.
COc1ccc(S(=O)(=O)N2CCC(C(=O)NCCC(=O)NCc3ccccc3OC)CC2)cc1 was read as ELG1 genotoxic 1.3%, Rab9 promoter act 3.0%, FLuc counter 3.1% and NPC1 prom act -6.2%.
Screening COCCN(C(=O)COC(=O)/C=C/c1nc2ccccc2s1)c1c(N)n(Cc2ccccc2)c(=O)[nH]c1=O returned ELG1 genotoxic -22.3%, Rab9 promoter act -2.1%, FLuc counter 21.3µM* and NPC1 prom act 2.2%.
`Cc1ccc(C(=O)O/N=C(\N)c2ccc(Br)cc2)cc1` gave SMN2 splice enh 10.0%, ELG1 genotoxic 12.6µM*, Rab9 promoter act 28.9%, FLuc counter 2.39µM*, KinaseGlo FLuc -10.0% and NPC1 prom act 28.1%.
N/C(=N\OC(=O)Cc1cccs1)c1ccc([N+](=O)[O-])cc1 was read as SMN2 splice enh inconclusive, ELG1 genotoxic 9.9%, Rab9 promoter act -1.3%, FLuc counter inconclusive, KinaseGlo FLuc -1.7% and NPC1 prom act 2.4%.
Screening Cc1cc(C)c(C#N)c(SCc2nnc(-c3ccccc3)o2)n1 returned SMN2 splice enh -38.6%[1.84 µM], ELG1 genotoxic inconclusive, Rab9 promoter act -4.6%, FLuc counter 3.01µM*, KinaseGlo FLuc -2.0% and NPC1 prom act -2.4%.
O=C(COC(=O)c1ccc2ncsc2c1)Nc1ccccc1Cl was read as ELG1 genotoxic 9.1%.
For CCc1ccc(-n2nc(CO)c(C(=O)NC)n2)cc1 the results were SMN2 splice enh inconclusive and FLuc counter 15.1µM*.
For Cc1cccc(-c2nc3sc(C)cc3c(=O)o2)c1 the results were ELG1 genotoxic 12.3%, Rab9 promoter act 12.5%, FLuc counter 2.69µM*, KinaseGlo FLuc -3.2% and NPC1 prom act 23.0%.
Screening CC(C)CCN(C(=O)c1cc(=O)[nH]c2ccccc12)c1c(N)n(Cc2ccccc2)c(=O)[nH]c1=O returned ELG1 genotoxic -0.5%, Rab9 promoter act 0.7%, FLuc counter 1.7% and NPC1 prom act -4.0%.
For Cc1cc(C)c(C)c(S(=O)(=O)N2CCC(C(=O)NCCCN3CCCC3=O)CC2)c1C the results were ELG1 genotoxic -3.1%, Rab9 promoter act -1.6%, FLuc counter -1.9% and NPC1 prom act 0.0%.
For Cc1ccc(-c2onc(C)c2C)cc1S(=O)(=O)N1CCc2ccccc21 the results were FLuc counter -11.6%.
`Cc1csc(=O)n1CCC(=O)OCC(=O)c1ccc(Br)cc1` gave ELG1 genotoxic 0.7%, Rab9 promoter act -9.0%, FLuc counter 1.6% and NPC1 prom act -5.6%.
Screening COc1ccc(CNC(=O)c2cc3ccccc3oc2=O)cc1 returned ELG1 genotoxic -0.2%, Rab9 promoter act -0.8%, FLuc counter inconclusive and NPC1 prom act -5.4%.
CCCCOc1ccc(-c2cc(C(=O)NNC(=S)NCC)c3ccccc3n2)cc1 was read as SMN2 splice enh 3.16µM*, ELG1 genotoxic inconclusive, Rab9 promoter act inconclusive, FLuc counter 0.0757µM*, KinaseGlo FLuc inconclusive and NPC1 prom act inconclusive.
Screening Cc1cc(C(=O)CSc2cccc[n+]2[O-])c(C)n1-c1ccccc1 returned SMN2 splice enh 1µM*, ELG1 genotoxic inconclusive, Rab9 promoter act 0.447µM*, FLuc counter 1.69µM*, KinaseGlo FLuc 1.1% and NPC1 prom act 0.447µM*.

Compound activity: PubChem BioAssay, National Center for Advancing Translational Sciences (NCATS)
